{"source": "PubChem BioAssay", "note": "Unmarked numbers belong to inactive results.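 How the source made its calls: active means viability increase at or above a cutoff of the median across tested compounds plus 3 SD (cut at about 8.5% in these data, passing the limit was not always enough); inconclusive means some gains above the cutoff, reason not given; inactive means the rest.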"}
{"assay": "viability gain of MRP-1-high H69AR cells under doxorubicin, pilot screen, MRP-1 activator project, CellTiter-Glo, duplicate (AID 807);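 further: compound pretreatment 18-22 h then 72 h combined with doxorubicin; 0% = doxorubicin alone and 100% = vehicle without doxorubicin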", "conditions": "H69AR viability with doxorubicin, CellTiter-Glo luminescence; at 10 µM; active compounds read high", "units": {"viability increase": "%"}}
{"smiles": "O=C(Cn1cc2c(n1)CCCC2)N1CCOCC1", "viability increase": -0.03}
{"smiles": "CCOc1ccc(-c2nnc3ccc(SCC(=O)N4CCCCC4)nn23)cc1", "viability increase": -4.24}
{"smiles": "O=C(NC1CCCCCCC1)c1c(O)c2ccccc2[nH]c1=O", "viability increase": -4.23}
{"smiles": "COC(=O)C(C)Sc1nnc(Cc2cc(=O)[nH]c(=O)[nH]2)n1-c1ccc(OC)cc1", "note": "(stereo not given)", "viability increase": 0.81}
{"smiles": "O=C(CCn1c(=O)oc2ccccc21)Nc1ccc2c(c1)OCCO2", "viability increase": -3.68}
{"smiles": "CCCOC(=O)C1=C(C)NC2=C(C(=O)C(C(=O)OC)C(C)C2)C1c1ccc(N(CC)CC)cc1", "note": "(stereo not given)", "viability increase": -3.23}
{"smiles": "CC1CCc2nn(CC(=O)NCCCN3CCCC3=O)cc2C1", "note": "(stereo not given)", "viability increase": -1.1}
{"smiles": "COc1ccc(C2C(C(=O)Nc3ccccc3OC)=C(C)Nc3ncnn32)cc1", "note": "(stereo not given)", "viability increase": -3.68}
{"smiles": "COc1ccccc1NC(=O)CSc1nc2ncccc2[nH]1", "viability increase": -1.01}
{"smiles": "O=C(NCc1ccccc1Cl)c1cnc2n(c1=O)CCS2", "viability increase": -0.78}
{"smiles": "CCCS(=O)(=O)c1nc(S(=O)(=O)c2ccc(C)cc2)c(NCCCN2CCOCC2)s1", "viability increase": -1.8}
{"smiles": "CCOC(=O)C(C)Sc1ncnc2nc[nH]c12", "note": "(stereo not given)", "viability increase": -1.35}
{"smiles": "O=C(CSc1ncccn1)NCCc1ccccc1", "viability increase": -1.26}
{"smiles": "CN1CCN(C(=O)c2ccc3c(c2)N(Cc2cccc(Cl)c2)C(=O)c2ccccc2S3=O)CC1", "note": "(stereo not given)", "viability increase": -3.66}
{"smiles": "Cc1nc2sc(C(c3ccccc3)N3CCN(CCO)CC3)c(O)n2n1", "note": "(stereo not given)", "viability increase": -1.6}
{"smiles": "N=c1n(CCO)c2ccccc2n1CCOc1ccc(Cl)cc1Cl", "viability increase": -8.35}
{"smiles": "CCOCCCNC(=O)C(c1ccc(Cl)cc1)N1CCN(c2ccccc2)CC1", "note": "(stereo not given)", "viability increase": -2.39}
{"smiles": "CCn1c(CNC(=O)c2ccc(OC)cc2)nnc1SC", "viability increase": -1.74}
{"smiles": "COc1ccc(C2C(C(=O)NCCN(C)C)c3ccccc3C(=O)N2C)cc1OC", "note": "(stereo not given)", "viability increase": -0.77}
{"smiles": "Cc1csc2nc(CNS(=O)(=O)c3ccc(-c4ccccc4)cc3)cn12", "viability increase": -1.09}
{"smiles": "Cc1cc(-c2nnco2)c(C)n1-c1ccc(F)cc1", "viability increase": -2.15}
{"smiles": "Cc1nn(-c2ccccc2)c(C)c1C(=O)OCC(=O)Nc1ccc2c(c1)OCO2", "viability increase": -0.97}
{"smiles": "Cc1nc2ccccc2n1-c1ccccc1", "viability increase": 0.08}
{"smiles": "CCSc1nnc(-c2ccc(Cl)cc2Cl)o1", "viability increase": -5.13}
{"smiles": "COc1ccccc1N1CCN(C(=O)CCCCn2c(=O)[nH]c3ccsc3c2=O)CC1", "viability increase": -2.84}
{"smiles": "C=CCn1c(CSc2nc3ccccc3s2)nnc1SCC(=O)OCC", "viability increase": -0.04}
{"smiles": "COc1ccc(-n2ncc3c(N4CCCCC4)ncnc32)cc1", "viability increase": -3.57}
{"smiles": "CCC(=O)NCc1nc2ccccc2n1Cc1ccccc1F", "viability increase": -0.04}
{"smiles": "O=C(CCS(=O)CCC(=O)NCc1ccccc1)NCc1ccccc1", "viability increase": -0.32}
{"smiles": "COc1ccc(N2CCN(C(=O)C(Cc3ccccc3)n3cccc3)CC2)cc1", "note": "(stereo not given)", "viability increase": -2.94}
{"smiles": "CCCC(=O)c1ccc(N2CCOCC2)c(F)c1", "viability increase": 5.59}
{"smiles": "Cc1ccccc1-n1c(Cn2c(=O)sc3ccccc32)nnc1SCC(=O)N1CCOCC1", "viability increase": -1.91}
{"smiles": "COc1ccc(OC)c2sc(NC(=O)c3ccc(Br)s3)nc12", "viability increase": -3.64}
{"smiles": "CCc1c(C)sc(NC(=O)c2cccs2)c1C(=O)OC(C)C", "viability increase": 4.48}
{"smiles": "COc1ccc(C(=O)Nc2ccccc2C(=O)NCCCn2ccnc2)cc1", "viability increase": -0.82}
{"smiles": "CC(=O)Nc1ccc(C(=O)c2ccccc2)cc1", "viability increase": -1.14}
{"smiles": "O=C(NCCCN1CCC(Cc2ccccc2)CC1)C1CC(=O)N(C2CCCC2)C1", "note": "(stereo not given)", "viability increase": -2.03}
{"smiles": "CC(C)(C)c1nc(CN2CCCCC2)cc(CN2CCCCC2)c1O", "viability increase": -5.26}
{"smiles": "O=C1CCC(=O)N1CNc1cccnc1", "viability increase": -0.41}
{"smiles": "O=C(Cc1c(F)cccc1Cl)c1ccc(O)cc1O", "viability increase": -0.88}
